NIH3T3 tox: Cytotoxic Profiling in NIH 3T3 Cell Line of Diverse Libraries Using Quantitative High-Throughput Screening | NIH 3T3 viability, CellTiter-Glo ATP luminescence, 48-72 h | Potency, µM (titrated, usually from 96.7 µM), hits mostly inhibitors | hit rate 4.3% among 94,000; note: nearly all actives have a fitted effect of over 55% in size
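Mouse fibroblast NIH 3T3 cells, 400 per well, received compound via pintool and were incubated for 48 or 72 hr prior to CellTiter-Glo ATP luminescence measurement.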
Luciferase inh: Firefly luciferase inhibition profiling of diverse chemical library using quantitative high-throughput screening; purified P. pyralis luciferase, luminescence, biochemical; hit rate 2.5% among 76,000; Luciferin 4-monooxygenase (Photinus pyralis), P08659; Potency, µM (doses to about 115 µM), usual class: inhibitors; note: nearly all actives have a fitted effect of over 65% in size
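Purified P. pyralis luciferase (10nM final) in 50mM Tris acetate pH 7.5, 10mM Mg acetate, 0.01% Tween-20, 0.05% BSA with 10uM D-luciferin and 10uM ATP. Compounds titrated qHTS. Luminescence imaged on CCD.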
hNpr1 antagonist: Natriuretic polypeptide receptor (hNpr1) antagonism - Primary qHTS. Atrial natriuretic peptide receptor 1 (Homo sapiens), P16066. HEK293 hNpr1 GloSensor cGMP, ANP-stimulated luminescence. Potency, µM (series often up to 46.3 µM), actives largely listed as inhibitors. hit rate 1.6% among 76,000; calls by dose curve; note: nearly all actives have a fitted effect of over 60% in size
Target sequence (P16066 whole entry, looked up): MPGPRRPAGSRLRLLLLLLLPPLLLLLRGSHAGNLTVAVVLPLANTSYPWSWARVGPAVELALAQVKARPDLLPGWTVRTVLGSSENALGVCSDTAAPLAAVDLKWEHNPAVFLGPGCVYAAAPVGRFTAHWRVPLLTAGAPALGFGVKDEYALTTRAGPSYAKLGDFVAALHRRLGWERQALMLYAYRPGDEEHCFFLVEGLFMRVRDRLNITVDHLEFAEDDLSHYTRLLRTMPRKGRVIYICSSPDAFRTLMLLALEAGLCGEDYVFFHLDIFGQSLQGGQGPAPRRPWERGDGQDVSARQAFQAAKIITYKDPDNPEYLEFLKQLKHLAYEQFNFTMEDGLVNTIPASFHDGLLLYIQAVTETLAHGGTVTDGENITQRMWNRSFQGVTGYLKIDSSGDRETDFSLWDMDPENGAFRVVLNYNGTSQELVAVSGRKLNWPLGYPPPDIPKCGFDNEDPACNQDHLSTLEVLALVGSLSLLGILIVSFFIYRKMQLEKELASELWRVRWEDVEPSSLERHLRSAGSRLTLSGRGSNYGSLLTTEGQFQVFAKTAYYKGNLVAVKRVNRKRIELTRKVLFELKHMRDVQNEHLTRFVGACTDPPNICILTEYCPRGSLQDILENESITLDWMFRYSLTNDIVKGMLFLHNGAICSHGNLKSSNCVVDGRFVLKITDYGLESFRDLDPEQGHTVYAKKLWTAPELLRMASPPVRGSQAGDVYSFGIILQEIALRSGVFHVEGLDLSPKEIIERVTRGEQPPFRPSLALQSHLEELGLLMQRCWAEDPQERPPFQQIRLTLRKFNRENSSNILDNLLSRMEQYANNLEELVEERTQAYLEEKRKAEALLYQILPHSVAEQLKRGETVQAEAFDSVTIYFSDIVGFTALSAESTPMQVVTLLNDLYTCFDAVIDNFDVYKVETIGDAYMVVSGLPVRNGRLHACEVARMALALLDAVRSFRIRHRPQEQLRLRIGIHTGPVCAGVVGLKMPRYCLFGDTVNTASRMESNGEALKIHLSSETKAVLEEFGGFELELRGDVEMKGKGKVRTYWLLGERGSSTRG
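Compound pre-incubated 30 min at room temperature on GloSensor-loaded HEK293 cells stably carrying hNpr1 and the pGS-40F cGMP biosensor. Stimulation uses hNppA at 0.1 nM final; luminescence is taken at baseline and 20 min post-agonist.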
HEK cytotox: Cytotoxic Profiling in HEK 293 Cell Line of Diverse Libraries Using Quantitative High-Throughput Screening | HEK 293 viability, ATP luminescence (CellTiter-Glo), 48-72 h | Potency, µM (highest dose often 115 µM), actives largely listed as inhibitors | hit rate 6.6% among 94,000; note: nearly all actives have a fitted effect of over 60% in size
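Cells seeded first (HEK 293, 250 cells/well), then compound added by pintool. Incubation ran 48 or 72 hr at 37 degree Celsius. CellTiter-Glo was added and luminescence imaged after 10 min at room temperature.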
Large screens that a line does not name were inactive; ! = not active in a repeat. This is a sample that favours compounds with a hit; in the whole collection about 11% have one here. Unless noted, calls come from the whole dose curve; as a rule, active = well fitted curve in the direction sought with a large enough effect; inconclusive = small, poorly fitted or top-dose-only effect, or another doubt; inactive = no such curve, though single readings can be large; an effect the other way counts as inactive or inconclusive.

COCCNc1cc2c(cn1)CN(Cc1ccccc1)CCN2	NIH3T3 tox inconclusive, Luciferase inh inconclusive, HEK cytotox inconclusive
O=C(c1cc2cc(F)ccc2[nH]1)N1CCCC(CO)(Cc2cccc(Cl)c2)C1 (stereo not drawn)	NIH3T3 tox inconclusive, Luciferase inh inconclusive, HEK cytotox 79.4µM
COC1CN(c2cccc(F)c2)C12CCN(C(=O)c1cnc(C)cn1)CC2 (stereo not drawn)	none
COc1ccc(NC(=O)c2ccc3c(c2)C2(CCN(C)C2)CN3Cc2ccccc2)cc1 (stereo not drawn)	NIH3T3 tox 50µM, HEK cytotox 71µM
CC(=O)NCCc1ncc(C)n1C1CCCCCCC1	NIH3T3 tox inconclusive, HEK cytotox inconclusive
CN1C[C@H](C(=O)Nc2cccc(F)c2)C[C@H]1c1cccc(C(F)(F)F)c1	NIH3T3 tox 50µM, HEK cytotox 63µM
O=C(O)CCn1ncc2cc(OC3CCN(C(=O)Oc4ccccc4Cl)CC3)ccc21	NIH3T3 tox 8.9µM (no result: hNpr1 antagonist)
CNC(=O)c1cc(C2CC2)nc2c1c(C1CCCN1C(=O)c1ccccc1C)nn2C (stereo not drawn)	none (no result: Luciferase inh, hNpr1 antagonist)
COc1ccccc1C(=O)N1CCC(Cc2nc(C(C)C)no2)CC1	HEK cytotox inconclusive
CC(=O)NCC(=O)N1Cc2ccccc2CC2(CCCN2CC2CCCC2)C1 (stereo not drawn)	none (no result: Luciferase inh, hNpr1 antagonist)
CCc1nc2c(c(-c3ccc(Cl)cc3)n1)CN(Cc1ccsc1)CC2	NIH3T3 tox inconclusive, HEK cytotox inconclusive
COc1ccc(NC(=O)c2ccc3c(c2)N(S(C)(=O)=O)CC3)cc1Cl	Luciferase inh 1µM, hNpr1 antagonist inconclusive, HEK cytotox inconclusive
O=C(C[C@@H]1CCNC[C@@H]1Cc1cc(-c2ccccc2)on1)NCc1ccccc1	NIH3T3 tox 100µM, HEK cytotox inconclusive
CN(C)CCCOCC1(C)COc2ccc(C(=O)Nc3ccc(F)c(Cl)c3)cc2N1 (stereo not drawn)	NIH3T3 tox 39.8µM, HEK cytotox 63.1µM
CNC(=O)[C@H]1CN(C(=O)OCC(C)C)[C@]2(C)C(=O)N(CCOC)c3ccccc3[C@H]12	HEK cytotox inconclusive (no result: Luciferase inh, hNpr1 antagonist)
CCc1ccccc1NC(=O)Nc1cccc(-c2ccc(N3CCOCC3)nn2)c1	NIH3T3 tox inconclusive, Luciferase inh 1µM, HEK cytotox inconclusive
COc1ccc(-c2cn3cc(C(=O)NCCc4ccccc4)nc3s2)cc1	none (no result: Luciferase inh, hNpr1 antagonist)
O=C(Cc1c[nH]c2ncc(-c3cccnc3)cc12)NCCc1ccccc1	NIH3T3 tox 22µM, HEK cytotox inconclusive
Cc1cccc(NC(=O)N2CC(Oc3ccccc3-c3noc(C)n3)C2)c1	none
Cc1ccc2c(n1)N(C)[C@H](CO)CCN(Cc1ccc(Cl)cc1)C2	NIH3T3 tox inconclusive, HEK cytotox 71µM
COc1cccc(-c2cc(C3CCN(C(=O)Nc4ccc(OC)c(OC)c4)CC3)[nH]n2)c1	NIH3T3 tox inconclusive, Luciferase inh inconclusive, HEK cytotox inconclusive
CCCOC(=O)N1CCC(C(=O)Nc2cccc(-c3cccc(F)c3)c2)CC1	NIH3T3 tox inconclusive, hNpr1 antagonist inconclusive, HEK cytotox 45µM
COCCCNC(=O)C1CCCN1Cc1ccc(-c2cncnc2)cc1 (stereo not drawn)	none (no result: Luciferase inh, hNpr1 antagonist)
CC(C)CNC(=O)c1cc(C2CC2)nc2c1c(C1CCCN1)nn2-c1ccccc1 (stereo not drawn)	NIH3T3 tox 17.8µM, HEK cytotox 22.4µM (no result: Luciferase inh, hNpr1 antagonist)
Cc1ccc(NC(=O)C2CCCN(c3ccnc4ccnn34)C2)cc1 (stereo not drawn)	NIH3T3 tox inconclusive, HEK cytotox 35µM (no result: Luciferase inh, hNpr1 antagonist)
O=C(c1cccc(Cl)c1)N1CCc2nc(C3CC3)nc(-c3ccc(O)cc3)c2CC1	NIH3T3 tox inconclusive, HEK cytotox inconclusive
O=C(NC1CCCC1)N1CCCC(c2nn(-c3ccccn3)c(=O)[nH]2)C1 (stereo not drawn)	none (no result: Luciferase inh, hNpr1 antagonist)
COCCCNC(=O)[C@@H]1Cc2cn(Cc3cc(C)on3)c3cccc(c23)[C@H](CC(C)C)N1	NIH3T3 tox inconclusive, HEK cytotox 35.5µM
COc1ccccc1-c1cccc(CN2CCC(NC(=O)c3cccc(Cl)c3)CC2)c1	NIH3T3 tox inconclusive, HEK cytotox 44.7µM (no result: Luciferase inh, hNpr1 antagonist)
O=C(c1ccccc1)N1CCCC(C(=O)N2CCC(c3nc4ccncc4[nH]3)CC2)C1 (stereo not drawn)	none (no result: Luciferase inh, hNpr1 antagonist)
O=C(Nc1ccccc1Cl)C1CN(C2CCCCC2)C(=O)N1 (stereo not drawn)	none (no result: Luciferase inh, hNpr1 antagonist)
Cc1c(CN2CCC(O)(c3ccccc3)[C@H](N3CCCC3)C2)cnn1C (stereo partly drawn)	NIH3T3 tox inconclusive, HEK cytotox inconclusive
CCc1cccc(NC(=O)Cn2c(N3CCc4ccccc4C3)nc(C)cc2=O)c1	NIH3T3 tox 28µM, hNpr1 antagonist inconclusive, HEK cytotox inconclusive
CCOc1ccccc1C(=O)Nc1cccc(-c2nnc3n2CCCC3)c1	NIH3T3 tox 39.8µM, HEK cytotox inconclusive
Cc1ccc(CN2CC[C@@H]3[C@H]2C(=O)NC[C@H](CCC(=O)Nc2ccccc2)N3C)cc1	NIH3T3 tox inconclusive, HEK cytotox inconclusive
O=C(Cn1ccn2nc(-c3ccc(F)cc3)c(CO)c2c1=O)Nc1cccc(Br)c1	NIH3T3 tox inconclusive, HEK cytotox 45µM
O=C(NCc1ccc(F)cc1)C1CCCN(Cc2cccc(-c3ccc(F)cc3F)c2)C1 (stereo not drawn)	NIH3T3 tox 45µM, HEK cytotox inconclusive (no result: Luciferase inh, hNpr1 antagonist)
COc1ccc(Nc2cc3c(cn2)CN(CCc2ccccc2)CCN3)cc1OC	NIH3T3 tox 25µM, HEK cytotox 50µM
O=C1Cc2c(-c3ccccc3OCc3ccccc3)n[nH]c2CN1Cc1ccccn1	NIH3T3 tox inconclusive, HEK cytotox 100µM
COc1ccc(OC)c(-c2cnc3[nH]cc(CC(=O)NCc4cccnc4)c3c2)c1	NIH3T3 tox inconclusive, hNpr1 antagonist inconclusive, HEK cytotox inconclusive
CC1=C[C@@H](CNCc2ccncc2)[C@H](C(C)C)C[C@H]1Cc1nnc(-c2ccc(C)cc2)o1	NIH3T3 tox inconclusive, hNpr1 antagonist inconclusive, HEK cytotox inconclusive
CN(C)c1ccc(C(=O)N[C@H]2C[C@@H](c3nc(-c4ccc5ccccc5c4)no3)N(C)C2)cc1	NIH3T3 tox inconclusive, HEK cytotox inconclusive
O=C(COc1ccccc1)N1CC(Oc2ccc(-c3noc(C4CCOCC4)n3)cc2)C1	hNpr1 antagonist inconclusive, HEK cytotox inconclusive
COc1ccc(-c2noc(Nc3cc(C)ccc3OC)n2)cc1	NIH3T3 tox inconclusive, Luciferase inh 17.8µM, HEK cytotox inconclusive
O=C(Cc1c[nH]c2ncc(-c3cccc(Cl)c3)cc12)NCc1cccnc1	NIH3T3 tox inconclusive, Luciferase inh inconclusive, hNpr1 antagonist 35µM, HEK cytotox 79µM
O=C(c1nc(-c2ccccc2)c2ccccn12)N1CCN(c2ncccn2)CC1	HEK cytotox 79.4µM
O=C(NCC1CC1)c1cccc(OC2CN(C3CCCCC3)C2)c1	NIH3T3 tox inconclusive
O=C(Cc1cccc(Cl)c1)NC1CCN(Cc2cccc(-c3ccc(F)c(F)c3)c2)CC1	NIH3T3 tox 15.8µM, HEK cytotox 20µM (no result: Luciferase inh, hNpr1 antagonist)
COc1cccc(NC(=O)[C@@H]2C[C@H](c3ccc(F)cc3)N([S+](=O)([O-])C3CC3)C2)c1	NIH3T3 tox inconclusive, HEK cytotox inconclusive

Screening data deposited in PubChem BioAssay by National Center for Advancing Translational Sciences (NCATS).
